# In PubChem BioAssay (NCATS):
# Records with an inconclusive call do not appear. Where a call stands in place of a potency, no number is given. Calls of active or inactive are those of the source. Calls follow the shape of the dose curve; as a rule, active = well fitted cell-killing curve with a large enough effect; inconclusive = small, poorly fitted or top-dose-only effect; inactive = no such curve, though single readings can be large or run the other way.
# Test: qHTS of pediatric cancer cell lines to identify multiple opportunities for drug repurposing: Primary screen for A673 cells (AID 1347092); also: nearly all actives have a fitted effect of over 45% in size
# Conditions: A673 Ewing sarcoma viability, CellTiter-Glo ATP luminescence, 48 h; series mostly up to 46 µM
# Outline: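 A673 cells (500-1,000 cells/well in growth media) were pre-incubated 5 h at 37 degrees C, then exposed to compounds for 48 h. Viability was read as CellTiter-Glo luminescence; concentration-response curves came directly from the primary screen.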
# Potency is read from the fitted curve at half-maximal effect.
row,SMILES,Potency
1,CCOC(=O)O[C@]1(C(=O)OCCl)CC[C@H]2[C@@H]3CCC4=CC(=O)C=C[C@]4(C)[C@H]3[C@@H](O)C[C@@]21C,inactive
2,C[C@H]1C[C@H](O)c2ccsc2S1(=O)=O,inactive
3,CCN(CC)CC(=O)Oc1ccc(NC(C)=O)cc1,inactive
4,COC(=O)c1cc(Cl)c(NC(C)=O)cc1OC,inactive
5,C[N+]1(C)CCC(OC(=O)C(O)(c2ccccc2)C2CCCC2)C1 (centres undefined),inactive
6,CCOC(=O)C(O)c1ccccc1 (centres undefined),inactive
7,CCN1CCCC1CN (centres undefined),inactive
8,Cc1cc2nc3ccc(=[N+](C)C)cc-3sc2cc1N,10.6 µM (active)
9,CCOC(=O)OCC/C(SC(=O)OCC)=C(\C)N(C=O)Cc1cnc(C)nc1N,inactive
10,CCN(CC)CCN,inactive
11,CC(C)(C)c1nnc(NS(=O)(=O)c2ccccc2)s1,inactive
12,CC(C)C(=O)Nc1cccc(C(F)(F)F)c1,inactive
13,CC(C)NCCCC1(C(N)=O)c2ccccc2-c2ccccc21,inactive
14,Oc1ccccc1-c1nnco1,inactive
15,CN=C(N)NC(=O)Nc1c(C)cccc1C,inactive
16,Cc1cc(=O)oc2cc(O[C@@H]3SC[C@@H](O)[C@H](O)[C@H]3O)ccc12,inactive
17,CN1C(=O)c2ccccc2C1=O,inactive
18,CCN1CCN(C(=O)N[C@@H](C(=O)N[C@@H]2C(=O)N3[C@@H]2SC(C)(C)[C@H]3C(=O)O)c2ccccc2)C(=O)C1=O,inactive
19,O=C(C1CCCCC1)N1CC(=O)N2CCCc3ccccc3C2C1 (centres undefined),inactive
